The campaign covered roughly 5,500 compounds. About 2,000 (36%) were called active. About 18% were inconclusive and are not listed. Rule as the data show it: active = normalized growth mostly below about 0.91 (no sharp cut-off); inconclusive = no clear call, values can overlap the other calls; inactive = mostly above about 0.92. The list shows a part of the results.
Experiment: chemical genetic growth profiling, strain panel (AID 1159580);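 also: tested at 20 µM; growth read once vehicle control cultures reached saturation at 30 °C; 1 = growth at the plate median or of vehicle wells; lower values mean less growth of the strain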
Details: S. cerevisiae deletion strains, growth OD

Measured: normalized growth

O=C1c2cccc(O)c2C(=O)c2c(O)cccc21
active: locus YJR043C, strain POL32, active compounds read low 0.767 | locus YJR066W, strain TOR1, active compounds read low 0.796 | locus YKL009W, strain mrt4, active compounds read low 0.844 | locus YKL160W, strain elf1, active compounds read low 0.835 | locus YKL190W, strain CNB1, active compounds read low 0.697 | locus YKR001C, strain vps1, active compounds read low 0.405 | locus YLR027C, strain aat2, active compounds read low 0.878 | locus YLR039C, strain RIC1, active compounds read low 0.178 | locus YLR058C, strain SHM2, active compounds read low 0.684 | locus YLR221C, strain rsa3, active compounds read low 0.856 | locus YLR258W, strain gsy2, active compounds read low 0.909 | locus YLR262C, strain YPT6 (second series), active compounds read low 0.406 | locus YLR262C, strain YPT6, active compounds read low 0.24 | locus YLR268W, strain sec22, active compounds read low 0.606 | locus YLR320W, strain mms22, active compounds read low 0.435 | locus YLR330W, strain CHS5, active compounds read low 0.688 | locus YLR371W, strain rom2, active compounds read low 0.789 | locus YLR418C, strain cdc73, active compounds read low 0.401 | locus YML016C, strain PPZ1, active compounds read low 0.82 | locus YML032C, strain rad52, active compounds read low 0.291 | locus YML120C, strain ndi1, active compounds read low 0.866 | locus YML124C, strain tub3, active compounds read low 0.802 | locus YMR058W, strain fet3, active compounds read low 0.747 | locus YMR078C, strain ctf18, active compounds read low 0.841 | locus YMR223W, strain ubp8, active compounds read low 0.668 | locus YMR231W, strain pep5, active compounds read low 0.882 | locus YMR263W, strain SAP30, active compounds read low 0.756 | locus YNL067W, strain RPL9B, active compounds read low 0.699 | locus YNL071W, strain lat1, active compounds read low 0.831 | locus YNL128W, strain TEP1, active compounds read low 0.638 | locus YNL153C, strain GIM3, active compounds read low 0.568 | locus YNL209W, strain ssb2, active compounds read low 0.879 | locus YNL233W, strain BNI4, active compounds read low 0.729 | locus YNL248C, strain rpa49, active compounds read low 0.55 | locus YNL250W, strain rad50, active compounds read low 0.463 | locus YNL271C, strain bni1, active compounds read low 0.847 | locus YNL298W, strain CLA4, active compounds read low 0.823 | locus YNL307C, strain MCK1, active compounds read low 0.669 | locus YNL322C, strain KRE1, active compounds read low 0.803 | locus YNR052C, strain pop2, active compounds read low 0.59 | locus YOL147C, strain pex11, active compounds read low 0.749 | locus YOR001W, strain rrp6, active compounds read low 0.855 | locus YOR061W, strain CKA2, active compounds read low 0.847 | locus YOR069W, strain VPS5, active compounds read low 0.79 | locus YOR070C, strain gyp1, active compounds read low 0.874 | locus YOR083W, strain WHI5, active compounds read low 0.793 | locus YOR106W, strain vam3, active compounds read low 0.577 | locus YOR136W, strain idh2, active compounds read low 0.845 | locus YOR144C, strain elg1, active compounds read low 0.886 | locus YOR184W, strain ser1, active compounds read low 0.375 | locus YOR270C, strain vph1, active compounds read low 0.364 | locus YOR290C, strain snf2, active compounds read low 0.796 | locus YPL051W, strain arl3, active compounds read low 0.737 | locus YPL106C, strain sse1, active compounds read low 0.705 | locus YPL240C, strain hsp82, active compounds read low 0.909 | locus YPL241C, strain CIN2, active compounds read low 0.847 | locus YPR163C, strain tif3, active compounds read low 0.775 | locus YPR167C, strain met16, active compounds read low 0.851 | strain wtn01, active compounds read low 0.752
inactive: locus YKL068W, active compounds read low 0.967 | locus YKL085W, strain MDH1 (second series), active compounds read low 0.944 | locus YKL085W, strain MDH1, active compounds read low 0.944 | locus YKR026C, strain gcn3, active compounds read low 0.97 | locus YKR091W, strain srl3, active compounds read low 0.97 | locus YLL001W, strain dnm1, active compounds read low 0.903 | locus YLL026W, active compounds read low 0.941 | locus YLL041C, strain sdh2, active compounds read low 0.953 | locus YLR102C, strain apc9, active compounds read low 0.961 | locus YLR113W, strain HOG1, active compounds read low 1 | locus YLR342W, strain FKS1 (second series), active compounds read low 0.923 | locus YLR342W, strain FKS1, active compounds read low 0.975 | locus YLR357W, strain rsc2, active compounds read low 0.995 | locus YLR384C, strain iki3, active compounds read low 0.936 | locus YMR125W, strain sto1, active compounds read low 0.959 | locus YMR129W, active compounds read low 0.972 | locus YMR205C, strain PFK2, active compounds read low 0.96 | locus YMR307W, strain GAS1, active compounds read low 0.677 | locus YNL183C, strain NPR1, active compounds read low 0.836 | locus YNL322C, strain KRE1 (second series), active compounds read low 0.965 | locus YNR049C, strain mso1, active compounds read low 0.942 | locus YOL012C, strain htz1 0.695 | locus YOR080W, strain dia2, active compounds read low 0.948 | locus YOR231W, strain MKK1, active compounds read low 0.895 | locus YOR265W, strain rbl2, active compounds read low 0.935 | locus YOR316C, strain cot1, active compounds read low 0.941 | locus YPL078C, strain atp4, active compounds read low 0.897 | locus YPL256C, strain CLN2, active compounds read low 0.996 | locus YPR119W, strain clb2, active compounds read low 0.931 | locus YPR141C, strain kar3, active compounds read low 0.966

— PubChem BioAssay AID1159580 (chemical genetic matrix, 2015)
